The list is not random: actives were taken first. Their share in the collection is about 3.5%.
TEAD-YAP block = TEAD-YAP interaction inhibition. HEK-TIYL cells, TEAD-Gal4/YAP UAS-luciferase luminescence. inhibition, % at 9.12 µM. hit rate 1.4% among 640,000; in the data active = inhibition above about 32%
MITF inh = human MITF inhibition, primary screen; O75030; hit rate 0.91% among 650,000; AlphaScreen MITF homodimerization, bead proximity signal; inhibition, % at 2.6 µM; in the data active = inhibition above about 50%
FBW7 act = activators of human E3 ligase FBW7 | Q969H0 | AlphaScreen FBW7–phospho-cyclin E peptide binding, activator screen | normalized activity (activation), % at 26.1 µM | hit rate 0.13% among 650,000; in the data active = normalized activity above about 1.9%;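 also: purified mutant Fbw7 with reduced substrate affinity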
Target sequence (Q969H0 whole entry, looked up): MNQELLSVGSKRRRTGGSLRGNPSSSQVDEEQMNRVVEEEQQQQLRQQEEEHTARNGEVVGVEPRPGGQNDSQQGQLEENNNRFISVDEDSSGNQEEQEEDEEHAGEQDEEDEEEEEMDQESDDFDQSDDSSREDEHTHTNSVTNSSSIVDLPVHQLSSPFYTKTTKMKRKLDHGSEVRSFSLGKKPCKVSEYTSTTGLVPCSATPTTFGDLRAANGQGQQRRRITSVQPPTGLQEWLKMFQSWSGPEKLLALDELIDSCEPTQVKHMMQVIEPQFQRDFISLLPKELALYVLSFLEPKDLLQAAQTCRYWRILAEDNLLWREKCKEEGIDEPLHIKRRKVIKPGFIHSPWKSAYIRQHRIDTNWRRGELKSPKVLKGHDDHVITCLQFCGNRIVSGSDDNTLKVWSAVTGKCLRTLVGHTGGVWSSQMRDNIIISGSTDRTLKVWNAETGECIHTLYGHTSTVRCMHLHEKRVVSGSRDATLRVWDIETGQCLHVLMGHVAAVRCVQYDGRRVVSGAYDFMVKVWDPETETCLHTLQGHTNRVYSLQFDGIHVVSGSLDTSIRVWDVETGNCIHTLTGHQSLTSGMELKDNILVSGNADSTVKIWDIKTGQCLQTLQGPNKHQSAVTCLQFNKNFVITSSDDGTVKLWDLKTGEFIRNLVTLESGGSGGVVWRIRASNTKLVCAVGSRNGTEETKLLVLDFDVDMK
GPR151 activ = activators of human GPR151; Q8TDV0; PathHunter beta-arrestin GPR151 cells, luminescence; activation, % at 11.2 µM; hit rate 1% among 650,000; in the data active = activation above about 4.9%
Of the large screens only hits and unclear results are named; the others gave an inactive call.

Cc1ccc(SCC(=O)Nc2ccc(C)c([N+](=O)[O-])c2)cc1	none
Cc1ccc(NC(=O)CSc2nnc(-c3cccnc3)s2)cc1	none
COc1cccc2sc(Nc3nnc(-c4ccccc4)o3)nc12	none
CCOc1ccc(/C=N/NC(=O)c2ccoc2C)cc1	TEAD-YAP block 38
COc1ccc(C(=O)Nn2c(-c3ccc(F)cc3)nc3ccccc3c2=O)cc1	none
CC(C)N(Cc1nc(-c2ccccc2)no1)C(=O)CCN1C(=O)c2ccccc2C1=O	none
COc1ccccc1CNc1ncnc2c1cnn2-c1ccc(Cl)cc1	none
CN1CCN(c2ccc(-c3nc(NCc4cccnc4)c4ncn(-c5ccsc5)c4n3)cc2)CC1	TEAD-YAP block 36
O=C(COc1ccc(-n2cnnn2)cc1)N1CCc2ccccc21	none
O=c1[nH]c(C(F)(F)F)nc2c1ccc1ccccc12	none
COc1cc(OC)cc(C(=O)Nc2ccc(N3CCN(C(=O)C(C)C)CC3)cc2)c1	TEAD-YAP block 47
O=C1CCCN1CCn1cnc2c(NCc3ccccc3)nc(NCc3cccnc3)nc21	none
COCCNC(=O)c1cccc(OC2CCN(C3CCSCC3)CC2)c1	none
COc1ccc(OCC(=O)NCCCN(C)C)cc1	none
CCOc1ccccc1C1CC(=O)NC2=C1C(=O)CCC2 (centres undefined)	TEAD-YAP block 40
Cc1ccc(C(=O)Cn2c3ccccc3n3nc(C)nc23)cc1	TEAD-YAP block 46.7
CN(C)C(=O)/C(=C\c1ccc(O)cc1)NC(=O)c1ccccc1	none
CCc1cc(=O)[nH]c(-n2ncc(C(=O)NC3CCCC3)c2C)n1	none
COc1cc(-c2nc(Nc3ccc(Cl)cc3)c3ccccc3n2)cc(OC)c1OC	none
COc1ccc(COC(=O)C2=C(C)NC(=O)NC2c2ccc([N+](=O)[O-])cc2)cc1 (centres undefined)	TEAD-YAP block 44.2
CCCCOc1ccc(C(=O)Nc2cc(C)ccn2)cc1	TEAD-YAP block 51.7
COc1ccc(S(=O)(=O)Oc2cc(C)cc(C)c2CN2CCOCC2)cc1	TEAD-YAP block 37
CCOc1ccc(NC(=O)CNC(=O)c2ccccc2)cc1	none
Cc1cc(NC(=O)NC(=O)c2cccc(Cl)c2)n[nH]1	none
CCC1(O)CC2CN(CCc3c([nH]c4ccccc34)[C@@](C(=O)OC)(c3cc4c(cc3OC)N(C)C3[C@]45CCN4CC=C[C@@](CC)([C@@H](OC(C)=O)[C@]3(O)C(=O)OC)[C@H]45)C2)C1 (some centres undefined)	TEAD-YAP block 70
C/C(=N/NC(=O)c1ccc([N+](=O)[O-])cc1)c1ccc(O)cc1O	TEAD-YAP block 84
O=C(Cc1ccccc1Cl)Nc1cccc(-c2ccn[nH]2)c1	none
O=C(N/N=C/C=C/c1ccco1)c1cccc(F)c1	none
O=C(Nc1ccc(Cl)cc1)C1CC(=O)N(c2ccccc2F)C1 (centres undefined)	none
COC(=O)c1cccc(NC(=O)CSc2nc(C)cc(-c3ccccc3)n2)c1	none
O=C(Nc1ccc2c(c1)CN(Cc1cccnc1)CC2)C1CCCO1 (centres undefined)	none
O=C1Nc2ccccc2/C1=N\N=C1/SCC(=O)N1c1ccc(O)cc1	TEAD-YAP block 50
CC(=O)N1CCc2c(sc(NC(=O)Cc3cccc4ccccc34)c2C(N)=O)C1	none
CCOc1ccc(N(C(C)=O)C2=C(N3CCN(C)CC3)C(=O)c3ccccc3C2=O)cc1	TEAD-YAP block 90
CC(C)OC(=O)c1nnn(-c2nonc2N)c1CN1CCN(c2ccc(F)cc2)CC1	none
CCN(c1ccccc1)c1cc(N2CCOCC2)c2nonc2c1[N+](=O)[O-]	none
Cc1[nH]n(-c2ccccc2)c(=O)c1/C=N/NC(=O)c1ccc(O)cc1O	MITF inh 58.8
Cc1ccc(-c2ncn(-c3ccc(Nc4nccc(-c5cccc(-n6cncn6)c5)n4)cc3)n2)cn1	none
C=CCC(O)(CC=C)c1cc(-c2ccccc2)nc2ccccc12	none
O=C(CSc1ccc(Cl)cc1)Nc1nc2ccc(-c3ccncc3)cc2s1	TEAD-YAP block 77
CC(=O)Nc1ccc(Nc2nc(-c3c(C)nc4sccn34)cs2)cc1	TEAD-YAP block 48
CC1=C(C#N)C(=O)NC(=O)/C1=C\c1ccc(-c2ccccc2)o1	none
COc1cccc(C2C(C#N)=C(N)N(N(C)C)C3=C2C(=O)CC(c2ccccc2)C3)c1OC (centres undefined)	TEAD-YAP block 55
CN(C(=O)C12CC3CC(CC(Cl)(C3)C1)C2)C1CCCCC1	none
CCc1ccc2sc(N3CCC(C(=O)NC4CCCC4)CC3)nc2c1	TEAD-YAP block 65.0
COc1ccc(C(=O)Nn2c(SCc3cccnc3)nc3ccccc3c2=O)cc1	TEAD-YAP block 66
O=C(NCCOc1ccccc1)c1csc(-c2cccs2)n1	none
COc1cccc(C2=CC(c3cccc(F)c3)n3nnnc3N2)c1 (centres undefined)	TEAD-YAP block 50
COc1ccc(Cl)cc1C(=O)Nc1cccc(-c2nc3ccccc3o2)c1	none
O=C(O)C1CCCN(c2nn3cc(-c4ccc(F)cc4)nc3s2)C1 (centres undefined)	TEAD-YAP block 85
Nc1nc(NCc2ccccc2)cc(-c2csc3ccccc23)n1	none
COc1ccccc1-c1cc(C(F)(F)F)n2ncc(C(=O)NCc3ccco3)c2n1	none
Cc1cccc(-n2ncc3c(N(CC(C)C)CC(C)C)ncnc32)c1	none
Oc1ccc(CCNc2nc(Nc3ccc4ncccc4c3)nc3nc[nH]c23)cc1	TEAD-YAP block 45.4
O=C(O)C1CC(=O)N(CCN2CC(C(=O)O)CC2=O)C1 (centres undefined)	none
CCn1nc(-c2ccccn2)nc2c(=O)n(C)c(=O)nc1-2	TEAD-YAP block 97
c1cc(-c2ccnc(Nc3ccc(-n4cnnc4)cc3)n2)cc(N2CCOCC2)c1	TEAD-YAP block 45
Cc1ccc[n+](C(C)C(=O)c2ccccc2)c1 (centres undefined)	none
COc1ccc(C(=O)N2CCN3C(=O)[C@H](Cc4ccc(Cl)cc4)NC(=O)[C@H]3C2)cc1	none
Cc1ccc(C2C(C#N)=C(N)N(N(C)C)C3=C2C(=O)CC(c2ccccc2)C3)cc1 (centres undefined)	none
CC[C@@]1([C@@H]2O[C@@H]([C@H]3O[C@@](O)(CO)[C@H](C)C[C@@H]3C)C[C@@H]2C)CC[C@H]([C@]2(C)CC[C@]3(C[C@H](O)[C@@H](C)[C@@H]([C@@H](C)[C@@H](OC)[C@H](C)C(=O)O)O3)O2)O1	TEAD-YAP block 79
Cc1onc(-c2ccccc2Cl)c1C(=O)Oc1ccc(C#N)cc1	none
COc1ccccc1-c1ccc(N2CCN(C(=O)COc3ccccc3)CC2)nn1	FBW7 act 7.6
O=C1CCCN1CCCNc1nc(Nc2ccccc2)nc2c1ncn2-c1ccsc1	TEAD-YAP block 65
CC(=O)OC1c2cc(C)ccc2NC(c2ccc(F)cc2)C1(C)C (centres undefined)	TEAD-YAP block 34
COCCNc1c(-c2ccc(O)cc2O)nc2cnccn12	none
Oc1ccc(CCNc2nc(Nc3ncccn3)nc3c2ncn3-c2ccsc2)cc1	TEAD-YAP block 56
CCOC(=O)C1CCN(c2ccc3nncn3n2)CC1	none
O=C(NC1CCCCCCC1)c1cccc(N2CCCC2=O)c1	TEAD-YAP block 45.9
CCN1/C(=C/c2sc3ccccc3[n+]2CCO)Sc2ccccc21	TEAD-YAP block 38
Cc1ccc(/C=C2\SC(=S)N(/N=C/c3ccc(C)o3)C2=O)o1	MITF inh 54
O=C(N/N=C/c1ccc(O)cc1O)c1ccc(-c2ccccc2)cc1	TEAD-YAP block 45.0
O=C(NC1CC1)c1ccc2nc(-c3ccco3)c(-c3ccco3)nc2c1	MITF inh 71
COc1ccc(N2CCN(C/C=C/c3ccccc3[N+](=O)[O-])CC2)cc1	none
CC(Oc1ccc(Br)cc1)C(=O)Nc1ccccc1 (centres undefined)	none
Cc1ccc2nc(SCC(=O)N3CC(=O)Nc4ccccc43)c(C#N)cc2c1	TEAD-YAP block 49.1
CN1CCN(C(c2ccc(F)cc2)c2ccc3cccnc3c2O)CC1 (centres undefined)	TEAD-YAP block 84
